The record followed here is PubChem BioAssay.

One assay deals with Albumin (Bos taurus) (UniProt P02769). The assay can be described thus: compounds binding labelled BSA control protein – biochemical, small-molecule microarray, Alexa647 label, 635/667 nm fluorescence, artefact control for SMM control protein annotation, profiling panel (AID 1118).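 Also: score merges 667 nm emission intensity and signal-to-noise per printed compound spot.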 To be noted: BSA-A647 binding, fluorescence 635 nm, higher = more signal.
A short description of assay [1]: probe aXIP binding to arrayed compounds – biochemical, NeuroSMM set, 635/667 nm fluorescence, primary screen (AID 1119).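 Also: probe is the protein aXip251-270 applied at 1 µg/mL to compound-printed slides; binding of probe to printed compounds measured as 667 nm fluorescence plus signal to noise.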 As to conditions: small-molecule microarray, higher = more signal, called active from +8 up or from −8 down.
The nature of assay [2]: probe aNOTCH3 binding on compound microarray – biochemical, small-molecule microarray, 635/667 nm fluorescence, primary screen (AID 1120).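 Also: probe is a biotin-tagged antibody raised against NOTCH3 rather than NOTCH3 protein; score merges spot fluorescence near 667 nm with spot signal to noise.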 As to conditions: higher = more signal.
A short description of assay [3]: probe aNOTCH2 binding on compound microarray – biochemical, small-molecule microarray, 635/667 nm fluorescence, primary screen (AID 1121).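 Also: score merges feature fluorescence read at 667 nm with its signal to noise.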 To be noted: higher = more signal.
The target in assay [4] is Carbonic anhydrase 2 (Homo sapiens) (UniProt P00918). Description: compounds binding carbonic anhydrase 2 – biochemical, small-molecule microarray, Alexa647-labelled CAII, profiling panel (AID 1122). To be noted: CAII-A647 binding fluorescence, higher = more signal.
The nature of assay [5]: COS7 lysate on small-molecule microarray, probe aHis, 635 nm (AID 1123).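 Also: z-score combines 667nm fluorescence intensity with signal-to-noise per printed compound spot.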 As to conditions: COS7 cell lysate, fluorescence, higher = more signal.
The nature of assay [6]: probe aLAP1 signal on lysate-treated microarray – cell lysate, small-molecule microarray, COS7 lysate, primary screen (AID 1124).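 Also: lysate comes from COS7 cells expressing LAP1 and is applied at 0.3 µg/mL; score merges spot fluorescence near 667 nm with signal-to-noise over triplicate slides.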 As to conditions: probe aLAP1, fluorescence, higher = more signal.
A further assay relates to Sam68 (KHDRBS1). The assay can be described thus: compounds binding KHDRBS1 protein – biochemical, small-molecule microarray, 635 nm fluorescence, primary screen (AID 1125).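 Also: score merges 667 nm channel intensity with signal to noise over triplicate slides.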 As to conditions: higher = more signal.
The test system of assay [7] is Chordin-like protein 2 (CHRDL2). Description: compounds binding chordin-like 2 – biochemical, small-molecule microarray, 635 nm fluorescence, primary screen (AID 1126).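 Also: printed compound slides probed with Chrdl2 protein at 4 µg/mL for 1 h at 4 C; score merges 667 nm emission intensity with signal to noise over three replicate slides.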 As to conditions: fluorescence 635 nm, higher = more signal.
Assay [8] concerns the target Concanavalin-A (Canavalia ensiformis) (UniProt P02866). Description: compounds binding concanavalin A lectin – biochemical, small-molecule microarray, Alexa647 label, 635 nm, artefact control for SMM control protein annotation, primary screen (AID 1127).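 Also: z combines 667 nm emission intensity with signal-to-noise across three replicate slides.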 To be noted: ConA-A647 binding fluorescence, higher = more signal.
Assay [9] can be described thus: compounds binding Alexa647 anti-His antibody – biochemical, small-molecule microarray, 635 nm fluorescence, artefact control for SMM control protein annotation, primary screen (AID 1128).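 Also: score merges feature fluorescence with signal-to-noise for each printed compound spot.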 To be noted: higher = more signal.
For assay [10], the system named is Human papillomavirus type 1a E7 protein (residues 1-88). Description: HPV1a E7 small-molecule binders, primary screen, biochemical, small-molecule microarray, residues 1-88, 635 nm (AID 1129). To be noted: small-molecule microarray binding, fluorescence 635 nm; higher = more signal.
Assay [11] has as its target Focal adhesion kinase 1 (Homo sapiens) (UniProt Q05397). The assay can be described thus: PTK2 protein binding on printed compound slides – biochemical, small-molecule microarray, 635/667 nm fluorescence, BSA, DTT, primary screen (AID 1130).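 Also: composite of spot emission at 667 nm and signal to noise over triplicate slides.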 As to conditions: 635 nm fluorescence, higher = more signal.
The test system of assay [12] is Fibrinogen (Alexa647-labelled). The assay can be described thus: Alexa647-fibrinogen binding to printed small molecules – biochemical, small-molecule microarray, 635/667 nm fluorescence, artefact control for SMM control-protein annotation, profiling panel (AID 1131).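 Also: z-score merges 667 nm fluorescence with per-spot signal-to-noise over triplicate slides.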 As to conditions: fibrinogen-A647 binding fluorescence, higher = more signal.
The target in assay [13] is Follistatin (Homo sapiens) (UniProt P19883). The assay can be described thus: FST protein binding to printed compounds – biochemical, small-molecule microarray, 635/667 nm fluorescence, primary screen (AID 1132). As to conditions: 635 nm fluorescence, higher = more signal.
The target of assay [14] is Fibroblast growth factor 2 (Homo sapiens) (UniProt P09038). Description: basic fibroblast growth factor binding to printed compounds – biochemical, small-molecule microarray, 635/667 nm fluorescence, primary screen (AID 1133). To be noted: FGF2, fluorescence 635/667, higher = more signal.
Assay [15] in a line: JC-1 mitochondrial potential readout, lung cancer cells – cell-based, A549, JC-1 fluorescence, basal, 24 h, 100 nL, profiling panel (AID 1138).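 Also: A549 lung adenocarcinoma cells under basal conditions with no added stimulus; test concentration not given here.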 To be noted: higher = more signal.
Another assay has as its system Lefty1. Description: Lefty1 protein binding to printed compounds – biochemical, small-molecule microarray, 635/667 nm fluorescence, primary screen (AID 1139). To be noted: fluorescence 635/667, higher = more signal.
Assay [16] deals with wheat germ agglutinin (Triticum aestivum), Alexa647-labelled. Description: Alexa647-WGA lectin binding to printed small molecules – biochemical, small-molecule microarray, 635/667 nm fluorescence, artefact control for SMM control-protein annotation, profiling panel (AID 1140).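 Also: score merges 667 nm feature emission with signal to noise over triplicate slides.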 As to conditions: WGA-A647 binding, 635 nm fluorescence, higher = more signal.
The target in assay [17] is Luciferin 4-monooxygenase (Photinus pyralis) (UniProt P08659). Description: inhibition of purified Photinus pyralis luciferase – biochemical, luminescence, purified enzyme, 2006 set, primary screen (AID 1141).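 Also: cell-free assay with purified firefly luciferase at 100 ng per well in PBS; test concentration not given here.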 As to conditions: purified firefly luciferase, SteadyGlo luminescence, 30 min; higher = more signal, called active from +8 up or from −8 down.

Active and inactive are the calls of the source.

Sequence of Albumin (Bos taurus) (P02769 whole entry, looked up): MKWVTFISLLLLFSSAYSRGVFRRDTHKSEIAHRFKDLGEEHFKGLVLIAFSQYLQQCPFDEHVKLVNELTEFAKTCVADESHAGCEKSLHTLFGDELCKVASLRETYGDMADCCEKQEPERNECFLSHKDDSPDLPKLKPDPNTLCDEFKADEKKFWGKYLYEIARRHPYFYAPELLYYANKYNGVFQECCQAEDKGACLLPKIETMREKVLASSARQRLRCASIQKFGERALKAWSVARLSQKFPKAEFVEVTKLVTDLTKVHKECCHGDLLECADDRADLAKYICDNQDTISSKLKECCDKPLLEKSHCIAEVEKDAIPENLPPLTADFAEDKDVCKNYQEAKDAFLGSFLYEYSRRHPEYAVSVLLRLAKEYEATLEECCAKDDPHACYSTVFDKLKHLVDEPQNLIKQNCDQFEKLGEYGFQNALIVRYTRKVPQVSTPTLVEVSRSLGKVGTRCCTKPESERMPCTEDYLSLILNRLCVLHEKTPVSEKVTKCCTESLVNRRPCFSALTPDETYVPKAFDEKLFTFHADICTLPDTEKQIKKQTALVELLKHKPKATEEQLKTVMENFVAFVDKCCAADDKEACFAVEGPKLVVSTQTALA
Sequence of Focal adhesion kinase 1 (Homo sapiens) (Q05397 whole entry, looked up): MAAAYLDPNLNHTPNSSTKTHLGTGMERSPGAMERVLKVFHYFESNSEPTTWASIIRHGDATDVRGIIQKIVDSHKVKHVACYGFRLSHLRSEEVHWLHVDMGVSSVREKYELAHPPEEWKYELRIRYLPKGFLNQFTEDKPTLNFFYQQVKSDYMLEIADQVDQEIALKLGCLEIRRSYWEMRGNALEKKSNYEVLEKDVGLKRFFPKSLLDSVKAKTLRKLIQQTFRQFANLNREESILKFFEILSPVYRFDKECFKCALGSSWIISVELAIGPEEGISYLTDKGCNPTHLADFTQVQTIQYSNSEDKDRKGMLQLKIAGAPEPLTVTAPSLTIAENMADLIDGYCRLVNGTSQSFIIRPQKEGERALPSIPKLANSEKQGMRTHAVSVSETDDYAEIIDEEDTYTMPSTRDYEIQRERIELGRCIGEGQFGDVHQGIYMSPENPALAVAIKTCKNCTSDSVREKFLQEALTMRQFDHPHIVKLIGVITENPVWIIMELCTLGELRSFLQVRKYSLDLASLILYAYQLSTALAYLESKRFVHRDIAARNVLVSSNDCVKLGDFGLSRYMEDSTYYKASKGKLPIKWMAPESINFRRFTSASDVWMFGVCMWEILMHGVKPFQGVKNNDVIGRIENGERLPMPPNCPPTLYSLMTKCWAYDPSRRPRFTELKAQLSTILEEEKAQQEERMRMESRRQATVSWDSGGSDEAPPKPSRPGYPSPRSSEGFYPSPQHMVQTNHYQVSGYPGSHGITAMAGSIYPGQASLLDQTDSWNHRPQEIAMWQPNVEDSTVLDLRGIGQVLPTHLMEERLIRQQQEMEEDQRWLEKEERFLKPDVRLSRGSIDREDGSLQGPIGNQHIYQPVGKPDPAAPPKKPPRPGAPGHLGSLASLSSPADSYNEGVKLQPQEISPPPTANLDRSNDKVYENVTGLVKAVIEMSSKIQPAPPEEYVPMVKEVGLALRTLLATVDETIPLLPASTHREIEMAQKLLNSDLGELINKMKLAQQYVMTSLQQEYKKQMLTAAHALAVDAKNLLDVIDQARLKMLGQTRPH
Sequence of Fibroblast growth factor 2 (Homo sapiens) (P09038 whole entry, looked up): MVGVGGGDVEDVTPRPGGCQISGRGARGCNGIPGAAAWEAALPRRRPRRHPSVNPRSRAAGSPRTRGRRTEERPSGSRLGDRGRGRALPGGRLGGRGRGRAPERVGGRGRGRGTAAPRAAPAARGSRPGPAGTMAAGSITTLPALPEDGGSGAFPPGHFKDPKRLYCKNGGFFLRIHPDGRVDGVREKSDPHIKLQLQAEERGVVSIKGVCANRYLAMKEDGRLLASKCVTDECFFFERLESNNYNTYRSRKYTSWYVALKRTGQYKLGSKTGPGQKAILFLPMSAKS
Sequence of Follistatin (Homo sapiens) (P19883 whole entry, looked up): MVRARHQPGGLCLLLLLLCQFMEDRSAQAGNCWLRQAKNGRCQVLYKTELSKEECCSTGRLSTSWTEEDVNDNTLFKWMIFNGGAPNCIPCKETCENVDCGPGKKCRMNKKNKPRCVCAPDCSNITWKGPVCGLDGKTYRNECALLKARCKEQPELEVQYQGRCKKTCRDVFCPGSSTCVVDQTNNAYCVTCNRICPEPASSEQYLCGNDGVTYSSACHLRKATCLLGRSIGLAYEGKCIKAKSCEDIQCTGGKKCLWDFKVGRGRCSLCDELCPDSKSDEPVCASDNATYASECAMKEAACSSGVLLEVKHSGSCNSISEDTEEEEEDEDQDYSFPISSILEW
Sequence of Luciferin 4-monooxygenase (Photinus pyralis) (P08659 whole entry, looked up): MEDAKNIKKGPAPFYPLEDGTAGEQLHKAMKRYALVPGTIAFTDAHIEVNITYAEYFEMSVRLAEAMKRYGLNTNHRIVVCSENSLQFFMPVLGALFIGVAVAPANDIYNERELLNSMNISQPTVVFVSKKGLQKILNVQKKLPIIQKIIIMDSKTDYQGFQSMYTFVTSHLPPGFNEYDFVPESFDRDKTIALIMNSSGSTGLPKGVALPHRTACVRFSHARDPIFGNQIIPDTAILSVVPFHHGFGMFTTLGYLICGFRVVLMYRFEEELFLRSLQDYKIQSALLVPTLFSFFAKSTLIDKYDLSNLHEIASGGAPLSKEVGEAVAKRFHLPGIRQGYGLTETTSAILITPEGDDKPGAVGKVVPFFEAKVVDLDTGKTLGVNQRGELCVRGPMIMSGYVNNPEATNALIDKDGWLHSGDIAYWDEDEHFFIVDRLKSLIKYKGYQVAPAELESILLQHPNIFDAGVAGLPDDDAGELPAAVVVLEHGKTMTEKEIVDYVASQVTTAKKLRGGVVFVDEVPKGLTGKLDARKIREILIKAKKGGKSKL
Sequence of Concanavalin-A (Canavalia ensiformis) (P02866 whole entry, looked up): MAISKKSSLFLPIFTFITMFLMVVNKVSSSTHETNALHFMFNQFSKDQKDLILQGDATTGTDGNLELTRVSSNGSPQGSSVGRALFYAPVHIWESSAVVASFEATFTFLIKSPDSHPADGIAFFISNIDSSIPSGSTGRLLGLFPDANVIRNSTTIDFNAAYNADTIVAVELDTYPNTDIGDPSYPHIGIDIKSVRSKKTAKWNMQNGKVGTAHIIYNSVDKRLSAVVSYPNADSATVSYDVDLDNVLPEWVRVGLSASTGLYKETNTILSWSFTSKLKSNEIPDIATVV

For the compound `CC(C)(C)OC(=O)CC[C@@]12N=C(c3ccc(OCCCO)cc3)O[C@@H]1c1ccccc1CN(Cc1ccccc1)C2=O`, the composite z-score with Albumin (Bos taurus) was -0.478; in [2], 0.0026; in assay [3], -0.11; in assay [4], 0.418; in [5] it was 1.73; in assay [6], -0.0961. In addition, the composite z-score is 1.31 with Sam68 (KHDRBS1); -0.0229 in assay [7]; 1.1 in [8]; 2.46 in [9]; 1.18 in [10]; 1.36 in assay [11]. For the same compound, the composite z-score in assay [12] stood at 0.357; in [13] it was 1.32; in assay [14], 1.43; with Lefty1 it was 0.377; in [16] it was 0.438. Further, in assay [1], the composite Z-score is 0.976 (inactive). Besides, the z-score is 1.09 in [15] and -1.59 (inactive) in assay [17].
`CC(C)(C)OC(=O)CC[C@@]1(C(=O)N2CCOCC2)N=C(c2ccc(OCCCO)cc2)O[C@@H]1c1ccccc1`: the composite z-score is 1.01 with Albumin (Bos taurus); 0.0927 in assay [2]; -0.0017 in [3]; 0.904 in assay [4]; 3.76 in [5]; 0.599 in [6]. Also, the composite z-score in the assay on Sam68 (KHDRBS1) was 1.31; in assay [7] it was -1.26; in assay [8], 0.962; in assay [9], 3.83; in [10], 1.25; in [11] it was 0.217. Moreover, the composite z-score in assay [12] is 0.938; in assay [13] it was 1.33; in [14] it was 0.324; in the assay with Lefty1, -0.508; in assay [16] it was 1.54. In addition, the composite Z-score in assay [1] was -0.0503 (inactive). Besides, the z-score in assay [15] was 2.16; in [17], -1.99 (inactive).
`CC(C)N1C(=O)c2ccccc2[C@@H](C(=O)NCc2ccccc2)[C@@H]1c1ccc(CO)cc1`: the composite z-score is -2.18 in the assay with Albumin (Bos taurus); -0.27 in assay [2]; -0.162 in [3]; 0.741 in assay [4]; 1.51 in assay [5]; 0.409 in assay [6]. Besides, the composite z-score in the assay on Sam68 (KHDRBS1) was 0.0504; in assay [7] it was -0.184; in [8], -1.07; in assay [9], -1.36; in [10], 0.369; in [11] it was 0.427. Besides, the composite z-score was -1.22 in [12]; 0.815 in [13]; 0.82 in assay [14]; -1.28 in the assay on Lefty1; -1.51 in assay [16]. The composite Z-score in [1] was 0.335 (inactive). Besides, the z-score in assay [15] was 1.64; in assay [17], -0.886 (inactive).
`Cc1ccc(S[C@]2(C(=O)NC3CC3)CC(=O)N(Cc3ccccc3C(F)(F)F)[C@@H]2c2ccc(CO)cc2I)cc1`: the composite z-score is -1.2 in the assay with Albumin (Bos taurus); -0.0311 in assay [2]; -0.0708 in assay [3]; 0.653 in assay [4]; 0.898 in assay [5]; 0.417 in assay [6]. The composite z-score in the assay on Sam68 (KHDRBS1) was 0.547; in assay [7], -0.229; in [8], -0.387; in assay [9], -1.01; in assay [10], 0.303; in assay [11], -0.0823. The composite z-score in [12] is -0.763; in assay [13] it was 1.25; in assay [14], 0.0123; in the assay with Lefty1 it was -0.258; in [16] it was 0.74. Moreover, the composite Z-score in [1] is -0.275 (inactive). Further, the z-score in assay [15] is 1.57; in assay [17], -1.15 (inactive).
`C=CC[C@]1(C(=O)N(C)C)N=C(c2ccc(OCCCO)cc2)O[C@H]1c1ccccc1CN=[N+]=[N-]`: the composite z-score in the assay with Albumin (Bos taurus) is 0.79; in assay [2] it was -0.014; in assay [3], 0.0111; in assay [4] it was 0.548; in assay [5], 2.11; in [6] it was 0.79. For the same compound, the composite z-score in the assay with Sam68 (KHDRBS1) was 1.04; in assay [7], -0.474; in [8] it was 1.11; in assay [9] it was 1.84; in [10], 1.23; in [11], 0.418. The composite z-score is 0.415 in [12]; 1.27 in [13]; 0.521 in assay [14]; -0.168 with Lefty1; 0.757 in [16]. The composite Z-score in [1] was 0.328 (inactive). In addition, the figures for the z-score in assay [15] and in assay [17] were 2.49 and -1.12 (inactive), respectively.
